From PubChem BioAssay (NCATS)
Where “and” joins values, the source holds several entries; their conditions need not be identical. Equal values may be shown once. Results filed as inconclusive are left out. Values without a mark were called inactive. Calls of active or inactive are those of the source. The call rests on the fitted dose curve; in most records, active means well fitted inhibition curve with a large enough effect; inconclusive means small, poorly fitted or top-dose-only effect; inactive means flat fitted curve, though single readings scatter.

Tests used:
CRL-7250 = normal cell line; experiment: Cytotoxic Profiling of Annotated Libraries Using Quantitative High-Throughput Screening (AID 1296008); conditions: Five cell lines viability, CellTiter-Glo ATP luminescence, 48-72 h; max response: stronger effect = lower value; further: potency means the concentration at half of the fitted maximal effect; on max response: on the % scale 0 is the no-effect control and ±100 the full control effect
Method in brief: (§1)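 Compounds were pin-transferred onto cells and incubated 48 or 72 hr at 37 degree Celsius, 95% humidity. CellTiter-Glo was added, plates sat 10 min at room temperature, then ATP-coupled luminescence was imaged as the viability read-out.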

HEK293 = experiment: as above; conditions: Five cell lines viability, CellTiter-Glo ATP luminescence, 48-72 h; max response: stronger effect = lower value
Method in brief: as §1

HaCat = experiment: as above; conditions: Five cell lines viability, CellTiter-Glo ATP luminescence, 48-72 h; max response: stronger effect = lower value
Method in brief: as §1

KB-3-1 = experiment: as above; conditions: Five cell lines viability, CellTiter-Glo ATP luminescence, 48-72 h; max response: stronger effect = lower value
Method in brief: as §1

NIH3T3 = experiment: as above; conditions: Five cell lines viability, CellTiter-Glo ATP luminescence, 48-72 h; max response: stronger effect = lower value
Method in brief: as §1

SC27B = experiment: qHTS profiling for inhibitors of Plasmodium falciparum proliferation (AID 504749);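 further: 0% = DMSO vehicle and full inhibition = artemisinin control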; conditions: P. falciparum in erythrocytes, SYBR Green DNA, 72 h; series mostly up to 28.7 µM
Method in brief: (§2)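 Parasite proliferation within erythrocytes, 72 h exposure. Endpoint: SYBR Green I fluorescence after overnight lysis at room temperature. Controls: 0.29 uM artemisinin, DMSO.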

TAB109 = experiment: as above; conditions: P. falciparum in erythrocytes, SYBR Green DNA, 72 h; series mostly up to 28.7 µM
Method in brief: as §2

TAB113 = experiment: as above; conditions: P. falciparum in erythrocytes, SYBR Green DNA, 72 h; series mostly up to 28.7 µM
Method in brief: as §2

TAB165 = experiment: as above; conditions: P. falciparum in erythrocytes, SYBR Green DNA, 72 h; series mostly up to 28.7 µM
Method in brief: as §2

W2 = experiment: as above; conditions: P. falciparum in erythrocytes, SYBR Green DNA, 72 h; series mostly up to 28.7 µM
Method in brief: as §2
Further: nearly all actives have a fitted effect of over 60% in size.

Q: For `O=c1cc(-c2cccc3c2Sc2ccccc2S3)oc(N2CCOCC2)c1`, which outcome (CRL-7250) is on record?
A: Its outcome is “inactive”.

Q: And the outcome (HEK293)?
A: Its outcome is “inactive”.

Q: And the max response (HaCat)?
A: Its max response is -21.6%.

Q: And the outcome (KB-3-1)?
A: Its outcome is “inactive”.

Q: What about the outcome (NIH3T3) of the same compound?
A: The outcome was “inactive”.

Q: `OC[C@H]1O[C@@H](Oc2cc(O)cc(C=Cc3ccc(O)cc3)c2)[C@H](O)[C@@H](O)[C@H]1O` was tested. Which outcome (CRL-7250) did it give?
A: Its outcome is “inactive”.

Q: What about the max response (HEK293) of the same compound?
A: Its max response is -2.18%.

Q: What about the max response (HaCat) of the same compound?
A: Its max response is -6.02%.

Q: What about the outcome (KB-3-1) of the same compound?
A: The outcome was “inactive”.

Q: What about the max response (NIH3T3) of the same compound?
A: Its max response is 2.83%.

Q: How did the Potency (CRL-7250) turn out when `O=C(CCCCCCC(=O)Nc1ccccc1)NO` was run?
A: Its Potency is 8.41 µM (active) and 10.3 µM (active) and 11.8 µM (active).

Q: And the Potency (HEK293)?
A: Its Potency is 5.96 µM (active) and 8.33 µM (active).

Q: What about the Potency (HaCat) of the same compound?
A: The Potency was 7.5 µM (active) and 9.2 µM (active).

Q: What about the Potency (KB-3-1) of the same compound?
A: The Potency was 7.31 µM (active) and 5.8 µM (active) and 9.35 µM (active).

Q: What about the Potency (NIH3T3) of the same compound?
A: The Potency was 10.6 µM (active) and 18.7 µM (active).

Q: Which results are given for `CC(C)NCC(O)COc1cccc2[nH]ccc12` (centres undefined)?
A: max response (CRL-7250): -21.3% and 3.12%; max response (HEK293): -23%; max response (HaCat): -22.9% and 1.98%; max response (KB-3-1): 13.5% and 2.02%; max response (NIH3T3): -7.28% and 1.44%

Q: With `CCn1cc(C(=O)O)c(=O)c2ccc(C)nc21` as the compound, how does the max response (CRL-7250) read?
A: Its max response is 4.8% and -5.54%.

Q: What about the outcome (HEK293) of the same compound?
A: Its outcome is “inactive”.

Q: And the outcome (HaCat)?
A: Its outcome is “inactive”.

Q: And the max response (KB-3-1)?
A: Its max response is -12% and -6.11%.

Q: What about the max response (NIH3T3) of the same compound?
A: The max response was -10.7% and -7.98%.

Q: With `O=C(Nc1cccc(Br)c1)c1cccc(S(=O)(=O)N2CCCCCC2)c1` as the compound, how does the Potency (CRL-7250) read?
A: The Potency was 23.1 µM (active).

Q: And the Potency (HEK293)?
A: Its Potency is 13.2 µM (active) and 9.2 µM (active).

Q: And the max response (HaCat)?
A: Its max response is 4.06% and -1.39%.

Q: And the max response (NIH3T3)?
A: The max response was -21.3%.

Q: For `O=C1NC(=O)C(c2ccccc2)(c2ccccc2)N1`, which Potency (SC27B) is on record?
A: The Potency was “inactive”.

Q: What about the outcome (TAB109) of the same compound?
A: The outcome was “inactive”.

Q: What about the Potency (TAB113) of the same compound?
A: The Potency was “inactive”.

Q: What about the Potency (TAB165) of the same compound?
A: The Potency was “inactive”.

Q: And the Potency (W2)?
A: The Potency was “inactive”.

Q: And the outcome (CRL-7250)?
A: The outcome was “inactive”.

Q: And the max response (HEK293)?
A: Its max response is -11.5%.

Q: What about the max response (HaCat) of the same compound?
A: Its max response is -5.29%.

Q: And the max response (KB-3-1)?
A: The max response was 7.95%.

Q: What about the max response (NIH3T3) of the same compound?
A: Its max response is -3.65%.

Q: Which max response (CRL-7250) does the source give for `Cn1c(N2CCCCS2(=O)=O)nc(C(=O)NCc2ccc(F)cc2)c(O)c1=O` here?
A: Its max response is -1.04% and -2.16%.

Q: What about the max response (HEK293) of the same compound?
A: The max response was -2.82% and 1.1%.

Q: What about the outcome (HaCat) of the same compound?
A: The outcome was “inactive”.

Q: And the max response (KB-3-1)?
A: The max response was 0.163% and -14.6%.

Q: What about the max response (NIH3T3) of the same compound?
A: The max response was -0.0051%.

Q: And the outcome (NIH3T3)?
A: Its outcome is “inactive”.

Q: With `CCOC1OC(=O)C[C@H]1NC(=O)[C@@H]1CCCN1C(=O)[C@@H](NC(=O)c1ccc(N)c(Cl)c1)C(C)(C)C` (some centres undefined) as the compound, how does the outcome (CRL-7250) read?
A: The outcome was “inactive”.

Q: And the max response (HEK293)?
A: The max response was -6.79%.

Q: And the outcome (HaCat)?
A: Its outcome is “inactive”.

Q: What about the outcome (KB-3-1) of the same compound?
A: The outcome was “inactive”.

Q: What about the outcome (NIH3T3) of the same compound?
A: The outcome was “inactive”.

Q: How did the Potency (SC27B) turn out when `O=C1NCC2(CCN(CCc3ccccc3)CC2)O1` was run?
A: Its Potency is “inactive”.

Q: And the outcome (TAB109)?
A: Its outcome is “inactive”.

Q: And the Potency (TAB113)?
A: Its Potency is “inactive”.

Q: And the Potency (TAB165)?
A: Its Potency is “inactive”.

Q: What about the Potency (W2) of the same compound?
A: The Potency was “inactive”.

Q: What about the outcome (CRL-7250) of the same compound?
A: Its outcome is “inactive”.

Q: What about the outcome (HEK293) of the same compound?
A: The outcome was “inactive”.

Q: What about the outcome (HaCat) of the same compound?
A: Its outcome is “inactive”.

Q: What about the max response (KB-3-1) of the same compound?
A: Its max response is 9.9%.

Q: What about the outcome (NIH3T3) of the same compound?
A: The outcome was “inactive”.

Q: For `CC(=O)O[C@]1(C(C)=O)CC[C@H]2[C@@H]3C=C(Cl)C4=CC(=O)[C@@H]5C[C@@H]5[C@]4(C)[C@H]3CC[C@@]21C`, which Potency (SC27B) is on record?
A: Its Potency is “inactive”.

Q: And the max response (CRL-7250)?
A: Its max response is -14.7% and -0.0221%.

Q: And the Potency (HEK293)?
A: The Potency was 13 µM (active).

Q: And the max response (HaCat)?
A: Its max response is 4.62% and -21.2%.

Q: What about the max response (KB-3-1) of the same compound?
A: The max response was 2.19% and -8.34%.

Q: And the max response (NIH3T3)?
A: The max response was -8.51% and -19.2%.

Q: With `CO[C@H]1C[C@@H]2CC[C@@H](C)[C@@](O)(O2)C(=O)C(=O)N2CCCC[C@@H]2C(=O)O[C@H]([C@H](C)C[C@@H]2CC[C@H](OCCO)[C@H](OC)C2)CC(=O)[C@H](C)C=C(C)[C@@H](O)[C@@H](OC)C(=O)[C@H](C)C[C@H](C)C=CC=CC=C1C` as the compound, how does the max response (CRL-7250) read?
A: Its max response is -75.3%.

Q: And the Potency (HEK293)?
A: The Potency was 0.0017 µM (active).

Q: And the max response (HaCat)?
A: Its max response is -15.8%.

Q: What about the Potency (NIH3T3) of the same compound?
A: Its Potency is 8.33 µM (active).

Q: With `O=C(NCCN1CCOCC1)c1ccc(Cl)cc1` as the compound, how does the Potency (SC27B) read?
A: Its Potency is “inactive”.

Q: What about the outcome (TAB109) of the same compound?
A: The outcome was “inactive”.

Q: What about the Potency (TAB113) of the same compound?
A: The Potency was “inactive”.

Q: And the Potency (TAB165)?
A: Its Potency is “inactive”.

Q: And the Potency (W2)?
A: The Potency was “inactive”.

Q: What about the max response (CRL-7250) of the same compound?
A: Its max response is 0.679%.

Q: And the max response (HEK293)?
A: Its max response is -0.241%.

Q: What about the max response (HaCat) of the same compound?
A: The max response was -12.4%.

Q: And the max response (KB-3-1)?
A: Its max response is 3.6% and -22.2%.

Q: What about the max response (NIH3T3) of the same compound?
A: Its max response is 4.53%.

Q: What does the source list for `CC(=O)N[C@@H](CS)C(=O)O`?
A: Potency (SC27B): inactive; outcome (TAB109): inactive; Potency (TAB113): inactive; Potency (TAB165): inactive; Potency (W2): inactive; max response (CRL-7250): -25.8%; outcome (HEK293): inactive; max response (HaCat): -16.4%; max response (KB-3-1): 0.129%; outcome (NIH3T3): inactive

Q: What does the source list for `NC(CO)(CO)CCc1ccc(Sc2cccc(OCc3ccccc3)c2)cc1Cl`?
A: max response (CRL-7250): -10.2%; Potency (HEK293): 10.5 µM (active); Potency (HaCat): 26.4 µM (active); Potency (NIH3T3): 16.6 µM (active)

Q: Which results are given for `NC(N)=Nc1nc(CSCC/C(N)=N/S(N)(=O)=O)cs1`?
A: Potency (SC27B): inactive; outcome (TAB109): inactive; Potency (TAB113): inactive; Potency (TAB165): inactive; Potency (W2): inactive; max response (CRL-7250): -7.89%; outcome (HEK293): inactive; outcome (HaCat): inactive; max response (KB-3-1): 30.2%; outcome (NIH3T3): inactive
